# Assay results taken from PubChem BioAssay.
# The source made the active and inactive calls. How the calls were made is not given here.
# Biological target: Pantothenate synthetase (Mycobacterium tuberculosis (strain ATCC 25618 / H37Rv)) (UniProt P9WIL5)
# Assay: Coupled enzyme confirmation of inhibitors against recombinant Mtb PanC (AID 375);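 further: 0% = full reaction with vehicle and 100% = no enzyme background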
# Conditions: coupled enzyme assay; at 10 µM, stronger effect = higher value
# Pantothenate synthetase (Mycobacterium tuberculosis (strain ATCC 25618 / H37Rv)), sequence (P9WIL5 whole entry, looked up): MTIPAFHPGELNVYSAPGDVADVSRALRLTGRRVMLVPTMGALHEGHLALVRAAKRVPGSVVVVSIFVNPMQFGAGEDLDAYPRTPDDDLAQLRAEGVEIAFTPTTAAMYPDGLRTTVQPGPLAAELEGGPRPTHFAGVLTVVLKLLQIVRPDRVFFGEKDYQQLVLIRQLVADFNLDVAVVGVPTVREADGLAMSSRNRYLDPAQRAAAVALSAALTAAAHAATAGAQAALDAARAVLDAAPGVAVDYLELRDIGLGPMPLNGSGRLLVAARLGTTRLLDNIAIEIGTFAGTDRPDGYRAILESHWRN
row,Compound,inhibition
1,N#CCCN(Cc1cccnc1)C(=O)Nc1ccc(Cl)c(Cl)c1,1% (inactive)
2,CC(=O)Nc1ccc(S(=O)(=O)N2CCC(c3nc4ccccc4[nH]3)CC2)cc1,0% (inactive)
3,Cc1cccnc1-n1c(CCN2C(=O)c3ccccc3C2=O)nc2ccccc2c1=O,9% (inactive)
4,Cn1nc(-c2ccc(C(=O)N3CCN(c4ccccc4)CC3)cc2)c2ccccc2c1=O,0% (inactive)
5,O=S(=O)(c1cccc2c(S(=O)(=O)N3CCCC3)cccc12)N1CCCC1,0% (inactive)
6,CCOc1cc(C)c(Cl)cc1S(=O)(=O)N(C)C,5% (inactive)
7,CC(=O)c1ccc(NC(=O)C2CCN(S(=O)(=O)c3cccc4cccnc34)CC2)cc1,4% (inactive)
8,Cc1nnc(SCc2cc(=O)[nH]c(N3CCCCC3)n2)s1,1% (inactive)
9,COc1ccc(C2CNC(=O)C2)cc1OC1CCCC1 (stereo not given),1% (inactive)
10,COc1ccc(CN(C(=O)CSc2nnc(-c3ccccc3F)o2)c2ccc(F)cc2)cc1,0% (inactive)
11,CC1CC(NC(=O)c2cnc3n(c2=O)CCS3)CC(C)(C)C1 (stereo not given),5% (inactive)
12,COc1ccc2nc(NC(=O)C3CCCN(S(=O)(=O)c4cccc5nsnc45)C3)sc2c1 (stereo not given),5% (inactive)
13,CN1CCN(CC(=O)Nc2ccc(Cl)cc2Cl)CC1,3% (inactive)
14,CC(C)(C)c1ccc(C(O)CCCN2CCC(C(O)(c3ccccc3)c3ccccc3)CC2)cc1 (stereo not given),0% (inactive)
15,CC1(C)Cc2nc3oc4c(N(CCO)Cc5ccccc5)ncnc4c3cc2CO1,0% (inactive)
16,Cc1ccc(S(=O)(=O)N2CCCC2C(=O)n2nc(C)cc2C)cc1 (stereo not given),0% (inactive)
17,COc1cc2c(cc1OC)-c1cc(OCc3cccnc3)nc(=O)n1CC2,12% (inactive)
18,C/C(=C\C(=O)O)CC(=O)O,0% (inactive)
19,N#Cc1c(SCC(=O)N2CCOCC2)nsc1SCC(=O)N1CCOCC1,0% (inactive)
20,CCOC(=O)Cn1nnnc1CN(Cc1ccc(OC)cc1)Cc1cc2cc(C)ccc2[nH]c1=O,1% (inactive)

row,Compound,inhibition
1,Cc1cc(NS(=O)(=O)c2ccc(Nc3nc(-c4sc(N)nc4C)cs3)cc2)no1,4% (inactive)
2,c1ccc2c(c1)C(=Nn1cnnc1)c1ccccc1-2,0% (inactive)
3,CCn1nnc(NC(=O)c2cc3ccccc3o2)n1,0% (inactive)
4,c1ccc2oc(SCc3cn4ccccc4n3)nc2c1,0% (inactive)
5,O=C(CC(=O)c1cc(Cl)ccc1O)c1ccccc1,0% (inactive)
6,Cc1ccc(NC(=O)CCC(=O)OCC(F)(F)C(F)F)cc1,0% (inactive)
7,Cc1sc2nc(SCC(=O)N3CCN(CCO)CC3)n(-c3ccccc3)c(=O)c2c1C,6% (inactive)
8,COc1ccc(-c2nnc(SCC(=O)NC(=O)NCc3ccco3)o2)cc1,0% (inactive)
9,N#Cc1c(/N=C/c2ccco2)sc2c1CCC2,0% (inactive)
10,Cc1ccc(C(=O)CCC2CCCC2=O)cc1 (stereo not given),0% (inactive)
11,CN(CC(=O)N1CCN(C2CCCCC2)CC1)S(=O)(=O)c1cccc2nsnc12,8% (inactive)
12,Clc1ccc(Cl)c(-c2nn3c(COc4ccccc4)nnc3s2)c1,4% (inactive)
13,Cc1nn(-c2ccccc2)c2sc(C(=O)N3CCOCC3)cc12,0% (inactive)
14,CCOC(=O)N1CCC(N(C(=O)Nc2cccc(OC)c2)C(C)CC)CC1 (stereo not given),0% (inactive)
15,Cn1c(=O)c2c(nc(CN3CCN(c4ccccc4F)CC3)n2CCN2CCOCC2)n(C)c1=O,0% (inactive)
16,O=S(=O)(c1ccc2c(c1)OCCO2)N1CCC(n2nnc3cc(F)ccc32)CC1,1% (inactive)
17,CCN(CC)S(=O)(=O)c1ccc(F)c(C(=O)NCCC(C)C)c1,2% (inactive)
18,O=S(=O)(c1ccc2ccccc2c1)N(CC(O)CN1CCOCC1)c1ccccc1 (stereo not given),0% (inactive)
19,COc1cccc(-c2nc(-c3ccc(NC(=O)Cc4ccccc4OC)cc3)no2)c1,11% (inactive)
20,COc1cccc(OC)c1C(=O)n1nc(C)cc1C,6% (inactive)
